Pf Dd2 inh: Plasmodium falciparum Dd2 growth inhibition | P. falciparum Dd2 growth, SYBR Green, 72 h | Potency, µM (top dose mostly 28.9 µM), for inactives: top-dose activity, negative = inhibition, usual class: inhibitors | 120,000 tested, 4.3% active | AID 1347417; active = well fitted inhibition curve with a large enough effect;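 also: plate controls were DMSO vehicle for no effect and reference drug for full effect; nearly all actives have a fitted effect of over 65% in size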
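Infected erythrocytes (Dd2, 0.3% parasitemia, 2.5% hematocrit final) are added to compound in RPMI-1640/Albumax II medium, grown 72 h at 37C in low oxygen, then lysed with saponin/Triton-X containing SYBR Green and read by fluorescence.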
* marks the source's active call; other numbers are inactive results; [ ] = another dose, or the depositor's remark. Shown is part of a subset that was picked to be rich in hits. Potency is read from the fitted curve at half-maximal effect.

Cc1ccnc(NC(=O)C2c3ccccc3C(=O)N(CC(C)C)C23CCCC3)c1 (configuration not stated) was read as Pf Dd2 inh 5.01µM*.
For CNC(=O)[C@@H]1CN(C(=O)c2ccc3c(c2)OCO3)C[C@H]1c1n[nH]c(C)n1 the results were Pf Dd2 inh -5.2%.
FC(F)(F)Oc1cccc(CN2CCNc3cc(Nc4cccnc4)ncc3C2)c1 was read as Pf Dd2 inh 5.01µM*.
Screening CSc1cccc(NC(=O)N[C@H]2CCN3C(=O)[C@H](CC4CCCCC4)NC(=O)[C@@H]3C2)c1 returned Pf Dd2 inh inactive.
O=C(C1CC1)N(C1CCOCC1)C1CCN(S(=O)(=O)c2cc(F)cc(F)c2)CC1 was read as Pf Dd2 inh inactive.
Cc1ccc(CNC(=O)c2nnn(Cc3ccc(F)cc3)c2N)cc1 was read as Pf Dd2 inh 3.16µM*.
For CCN(C(=O)Cn1nc(Cc2ccncc2)c2ccccc2c1=O)c1cccc(Cl)c1 the results were Pf Dd2 inh 11.2µM*.
COc1cccc(NC(=O)Cn2c(C)cc3nc4n(c(=O)c32)CCCC4)c1 was read as Pf Dd2 inh inactive.
For O=C(CSc1nc2c([nH]c3ccccc32)c(=O)n1-c1ccccc1)N1CCCCCC1 the results were Pf Dd2 inh -23.0%.
Cc1ccc(NC(=O)C2N(C(C)C)C(=O)C23CCCCC3)cc1 (configuration not stated) was read as Pf Dd2 inh -15.5%.
Screening Cc1nc([C@@H]2CN(C(=O)c3noc(C)c3Cn3cccn3)C[C@H]2C(N)=O)n[nH]1 returned Pf Dd2 inh -6.8%.
Cc1cccc(C)c1NC(=O)CCCN1C(=O)CCn2nc(-c3cn(C)c4ccccc34)cc21 was read as Pf Dd2 inh 44.0%.
Cc1cc(F)ccc1NC(=O)Cn1nc(N2CCN(c3ccccc3)CC2)ccc1=O was read as Pf Dd2 inh 8.7%.
For CCOc1ccc(C(=O)N2CCC(Cc3nc(-c4ccc(F)cc4)no3)CC2)cc1OCC the results were Pf Dd2 inh 5.01µM*.
COc1ccc(Cn2c(C3CCN(C(=O)Cc4ccccc4OC)CC3)n[nH]c2=O)cc1 was read as Pf Dd2 inh 10.1%.
Screening CN1CCN(Cc2c(O)ccc3cc(-c4ccccc4)c(=O)oc23)CC1 returned Pf Dd2 inh 10µM*.
Screening CCOC(=O)C1=CN(CC(=O)Nc2cccc(Cl)c2)S(=O)(=O)N=C1C returned Pf Dd2 inh -5.1%.
For O=C(CC[C@@H]1CNC(=O)[C@@H]2C[C@H](NCc3ccc(CO)o3)CN12)NCc1ccccc1 the results were Pf Dd2 inh 15.0%[44.1 µM].
COc1cc(OC)cc(C(=O)NCC2CCCN(C/C=C/c3ccccc3OC)C2)c1 (configuration not stated) was read as Pf Dd2 inh 8.91µM*.
`O=C(NCCOc1ccccc1)c1cnc2n1CCN(CC1CCOCC1)CC2` gave Pf Dd2 inh 28.7%[44.1 µM].
Screening Cc1noc(/C=C/c2cccs2)c1S(=O)(=O)N1CCC(C(=O)NCc2ccc(Cl)cc2)CC1 returned Pf Dd2 inh inactive.
`CC1=C[C@@H](CNC(=O)C2CCC2)[C@H](C(C)C)C[C@H]1Cc1nc2ccc(F)cc2[nH]1` gave Pf Dd2 inh 11.2µM*.
COc1ccc(C(=O)N2CCC3(CC2)OCC(C(=O)N2CCOCC2)N3C(=O)c2ccccc2)cc1 (configuration not stated) was read as Pf Dd2 inh 11.2%.
For CCOc1ccc(C(=O)Nc2ccc3c(c2)OCCO3)cc1Br the results were Pf Dd2 inh 12.2%.
Screening O=C(O)CCn1ncc2cc(OCC3CCN(C(=O)Oc4ccccc4)CC3)ccc21 returned Pf Dd2 inh -10.2%[44.1 µM].
Screening COc1ccc(-c2cn(C[C@H]3C[C@@H]4CCN3C[C@@H]4C(=O)N3CCOCC3)nn2)cc1 returned Pf Dd2 inh -5.4%[44.1 µM].
`O=C(NC(c1ccccc1)c1ccccc1)c1cnc2c(c1)N([S+](=O)([O-])c1cccnc1)CCC2` gave Pf Dd2 inh 35.9%.
Screening COc1cccc(C(=O)N2CC[C@H]3COC(=O)N3c3cc(F)ccc3C2)c1 returned Pf Dd2 inh -4.5%[44.1 µM].
For Cn1cccc1CN1CCC2(CC1)C(=NC1CCCCC1)NC(=O)N2c1cccnc1 the results were Pf Dd2 inh 53.5%.
For Cc1ccc2nc(-c3ccc(C)c(NC(=O)CSc4ccc(Cl)cc4)c3)oc2c1 the results were Pf Dd2 inh -0.2%.
`COCC(=O)NC1CCC12CCN(S(=O)(=O)C(C)C)CC2` (configuration not stated) gave Pf Dd2 inh -22.5%.
Screening COc1ccc(-c2cn3cccnc3n2)cc1NC(=O)c1cc(C)cc(C)c1 returned Pf Dd2 inh 12.6µM*.
`COc1ccc(NC(=O)CSc2nc3c([nH]c4ccccc43)c(=O)n2C)cc1` gave Pf Dd2 inh 41.1%.
Screening Cn1nccc1C(=O)N1CCc2c(n(CCOc3ccccc3)n(-c3ccccc3)c2=O)C1 returned Pf Dd2 inh 5.3%.
O=C1N[C@@H]2CCN(S(=O)(=O)c3cccc(F)c3)[C@@H]2C(=O)N1c1ccc(F)cc1 was read as Pf Dd2 inh 1.7%[44.1 µM].
For CCN(CC)CCCNC(=O)Cn1ncc2c3ccccc3n(Cc3ccccc3)c2c1=O the results were Pf Dd2 inh -22.0%.
`COC[C@@H]1CN(c2ncccn2)C[C@H]1C(=O)N(C)Cc1cn(C)nc1C` gave Pf Dd2 inh -10.2%.
Screening CCc1ccc(OCC(=O)NCC(c2ccc(OC)cc2)N2CCOCC2)cc1 (configuration not stated) returned Pf Dd2 inh 3.16µM*.
Screening Cc1ccc(NC(=O)Cn2ccn3nc(-c4ccc(F)cc4)c(CO)c3c2=O)cc1C returned Pf Dd2 inh -20.6%.
For CCc1ccccc1NC(=O)c1sc2nc(C)cc(COC)c2c1N the results were Pf Dd2 inh -9.4%.
`CC(C)(C)C(=O)Nc1nc2c(s1)C[C@@H]1[C@](C)(CO)[C@H](O)CC[C@@]1(C)[C@@H]2CC(=O)O` gave Pf Dd2 inh -9.6%[44.1 µM].
CCO[C@H]1CN(C(=O)Cc2ccc3nc(C)[nH]c3c2)C[C@@H]1O was read as Pf Dd2 inh -18.7%.
Cc1nc2ccc(C(=O)NCc3cccnc3Oc3ccccc3C)cc2[nH]1 was read as Pf Dd2 inh -13.4%.
`c1ccc(OCCNc2nc(-c3cccnc3)nc3c2CCNCC3)cc1` gave Pf Dd2 inh 2.24µM*.
Screening COc1ccc(OC)c(S(=O)(=O)N[C@H]2CO[C@H]3[C@@H]2OC[C@H]3OC(=O)Nc2cccc(C(F)(F)F)c2)c1 returned Pf Dd2 inh -17.7%.
Cc1noc(C)c1C(=O)NC1CCCc2c1[nH]c1c(Cl)cccc21 (configuration not stated) was read as Pf Dd2 inh -8.5%.
Screening COc1ccc2c(c1)CCc1sc(NC(=O)c3ccc(Br)cc3)nc1-2 returned Pf Dd2 inh -2.3%.
Cc1ccc(C(=O)NC2CCN(c3cc(-c4cccs4)[nH]n3)C2)cc1F (configuration not stated) was read as Pf Dd2 inh inactive.
COc1ccc(CNc2cc3c(cn2)CN(C)CCN3C)cc1OC was read as Pf Dd2 inh inactive.
COc1ccc(-c2nc3c(c(=O)[nH]2)CCN(C(=O)COc2ccc(F)c(F)c2)C3)cc1 was read as Pf Dd2 inh 1.0%.
For CCC1Oc2ccc(NC(=O)COc3ccccc3)cc2CN(Cc2cccc(OC)c2)C1=O (configuration not stated) the results were Pf Dd2 inh -3.6%.
Cc1cnc(-c2ccncc2)n1C1CCN(C(=O)C2CC2)CC1 was read as Pf Dd2 inh 6.0%.
For Cc1ccc(C(=O)N2CCN(c3nnc4ccccn34)CC2)cc1 the results were Pf Dd2 inh -13.8%.
`CN1CCC(N(C(=O)NCCc2ccccc2)C2CCOCC2)CC1` gave Pf Dd2 inh -17.8%.
`COc1ccc(-c2noc(-c3nc(-c4ccc(N(C)C)cc4)no3)n2)cc1OC` gave Pf Dd2 inh -4.8%.
